According to PubChem BioAssay (EPA / NIEHS):
Calls of active or inactive are those of the source. Rule for the calls: active = hit-call score of the fitted dose curve at least 0.9, where 1 is the maximum; inactive = score below 0.9.

Tests used:
Conditions in all cases: mRNA level, 48 h; actives raise or lower the signal
[1] = read-out: Cytochrome P450 (CYP2B6), CYP2B6 (gene 1555); assay: LTEA_HepaRG_CYP2B6: Life Technologies and Expression Analysis (LTEA) Assay for Cytochrome P450 (CYP2B6) using HepaRG (AID 2283481)
Procedure, shortened: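 HepaRG cells plated 48 h, switched to serum-free induction medium, then dosed 48 h (8 points, half-log from 100 uM, 0.5% DMSO). RNA isolated; CYP2B6 expression measured by qRT-PCR; gain or loss fitted relative to DMSO.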

[2] = read-out: Cytochrome P450 2C19 (Homo sapiens) (UniProt P33261); assay: LTEA_HepaRG_CYP2C19: Life Technologies and Expression Analysis (LTEA) Assay for CYP2C19 using HepaRG (AID 2283482)
Procedure, shortened: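 Transcript levels of CYP2C19 were quantified by qRT-PCR after HepaRG cells were treated for 48 hours with test chemicals up to 100 uM (eight half-log concentrations, 0.5% DMSO vehicle). Gain or loss of signal was fitted relative to DMSO.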

[3] = read-out: CYP2C8 (gene 1558); assay: LTEA_HepaRG_CYP2C8: Life Technologies and Expression Analysis (LTEA) Assay for CYP2C8 using HepaRG (AID 2283483)
Procedure, shortened: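 Differentiated HepaRG cells in serum-free induction medium exposed 48 h in duplicate to 8 half-log concentrations from 100 uM in 0.5% DMSO. CYP2C8 mRNA by qRT-PCR normalized to ACTB, GAPDH, POLR2A; bidirectional fit versus DMSO.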

[4] = read-out: CYP2C9 (gene 1559); assay: LTEA_HepaRG_CYP2C9: Life Technologies and Expression Analysis (LTEA) Assay for CYP2C9 using HepaRG (AID 2283484)
Procedure, shortened: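 Differentiated human HepaRG cells in serum-free induction medium were exposed 48 h to chemicals in 8-point half-log series from 100 uM (0.5% DMSO), in duplicate. CYP2C9 mRNA was measured by qRT-PCR, normalized to ACTB/GAPDH/POLR2A, with bidirectional fitting versus DMSO.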

[5] = read-out: CYP2E1 (gene 1571); assay: LTEA_HepaRG_CYP2E1: Life Technologies and Expression Analysis (LTEA) Assay for CYP2E1 using HepaRG (AID 2283485)
Procedure, shortened: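 HepaRG cells, plated 48 h, then exposed 48 h in serum-free induction medium to eight half-log concentrations from 100 uM in 0.5% DMSO, duplicate. CYP2E1 mRNA by qRT-PCR, normalized to ACTB/GAPDH/POLR2A; bidirectional fit versus DMSO.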

[6] = read-out: DNA damage-inducible transcript 3 (DDIT3), DDIT3 (gene 1649); assay: LTEA_HepaRG_DDIT3: Life Technologies and Expression Analysis (LTEA) Assay for DNA damage-inducible transcript 3 (DDIT3) using HepaRG (AID 2283488)
Procedure, shortened: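 HepaRG cells, 48 h after plating, exposed 48 h in serum-free induction medium to 8 half-log concentrations up to 100 uM in 0.5% DMSO, in duplicate. DDIT3 mRNA measured by TaqMan qRT-PCR, normalized to ACTB, GAPDH and POLR2A. Fitted bidirectionally against DMSO.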

[7] = read-out: Pro-epidermal growth factor (Homo sapiens) (UniProt P01133); assay: LTEA_HepaRG_EGF: Life Technologies and Expression Analysis (LTEA) Assay for Epidermal growth factor (EGF) using HepaRG (AID 2283489)
Procedure, shortened: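 HepaRG, 48 h dosing, 100 uM top, half-log x8, 0.5% DMSO. Readout: TaqMan qRT-PCR (Fluidigm array), housekeeping-normalized. Gain or loss of signal fit vs DMSO.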

[8] = read-out: Early growth response protein 1 (EGR1) transcription factor, EGR1 (gene 1958); assay: LTEA_HepaRG_EGR1: Life Technologies and Expression Analysis (LTEA) Assay for Early growth response protein 1 (EGR1) transcription factor using HepaRG (AID 2283490)
Procedure, shortened: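 Differentiated HepaRG cells in serum-free induction medium exposed 48 hours, duplicate, to 8 half-log concentrations up to 100 uM in 0.5% DMSO. EGR1 mRNA measured by TaqMan qRT-PCR, normalized to ACTB, GAPDH, POLR2A; bidirectional fit versus DMSO.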

[9] = read-out: Ezrin (EZR), EZR (gene 7430); assay: LTEA_HepaRG_EZR: Life Technologies and Expression Analysis (LTEA) Assay for Ezrin (EZR) using HepaRG (AID 2283491)
Procedure, shortened: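 EZR transcript levels came from Fluidigm qRT-PCR and were normalized to three housekeeping genes after 48 h chemical exposure of HepaRG cells. Dosing used an 8-point half-log series with a 100 uM top concentration in 0.5% DMSO, tested in duplicate; both directions were fitted versus vehicle.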

[10] = read-out: Cytochrome P450 3A7 (Homo sapiens) (UniProt P24462); assay: LTEA_HepaRG_CYP3A7: Life Technologies and Expression Analysis (LTEA) Assay for CYP3A7 using HepaRG (AID 2283492)
Procedure, shortened: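 Human HepaRG liver cells, 48 h post-plating, switched to serum-free induction medium and exposed in duplicate for 48 h. Dosing: 100 uM top, half-log dilutions, 8 points, 0.5% DMSO vehicle. Read-out: CYP3A7 mRNA, gain or loss fitted against DMSO baseline.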

[11] = read-out: CYP3A5 (gene 1577); assay: LTEA_HepaRG_CYP3A5: Life Technologies and Expression Analysis (LTEA) Assay for CYP3A5 using HepaRG (AID 2283493)
Procedure, shortened: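 HepaRG cells, plated 48 h then in serum-free induction medium, dosed in duplicate for 48 h with eight half-log concentrations up to 100 uM in 0.5% DMSO. Gene mRNA by Fluidigm TaqMan qRT-PCR, normalized to ACTB, GAPDH, POLR2A.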

[12] = read-out: Fatty Acid-Binding Protein 1 (FABP1), FABP1 (gene 2168); assay: LTEA_HepaRG_FABP1: Life Technologies and Expression Analysis (LTEA) Assay for Fatty Acid-Binding Protein 1 (FABP1) using HepaRG (AID 2283494)
Procedure, shortened: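 Differentiated human HepaRG cells exposed 48 h in serum-free induction medium to eight half-log concentrations up to 100 uM (0.5% DMSO), duplicate. FABP1 mRNA by qRT-PCR, normalised to ACTB, GAPDH, POLR2A; bidirectional fitting against DMSO.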

[13] = read-out: Cytochrome P450 4A22 (Homo sapiens) (UniProt Q5TCH4); assay: LTEA_HepaRG_CYP4A22: Life Technologies and Expression Analysis (LTEA) Assay for Cytochrome P450 4A22 (CYP4A22) using HepaRG (AID 2283495)
Procedure, shortened: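 Readout is CYP4A22 transcript induction or loss, quantified by qRT-PCR and normalized to ACTB, GAPDH and POLR2A. Human HepaRG cells receive test chemicals for 48 h at eight half-log concentrations from 100 uM in 0.5% DMSO.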

[14] = read-out: Cytochrome P450 7A1 (Homo sapiens) (UniProt P22680); assay: LTEA_HepaRG_CYP7A1: Life Technologies and Expression Analysis (LTEA) Assay for Cytochrome P450 7A1 (CYP7A1) using HepaRG (AID 2283496)
Procedure, shortened: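 HepaRG cells plated 48 h, then switched to serum-free induction medium and exposed in duplicate for 48 h to 8-point half-log series from 100 uM in 0.5% DMSO. CYP7A1 mRNA by qRT-PCR (TaqMan), normalized to ACTB/GAPDH/POLR2A; bidirectional fit versus DMSO.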

[15] = read-out: Glutathione S-Transferase (GSTA2), GSTA2 (gene 2939); assay: LTEA_HepaRG_GSTA2: Life Technologies and Expression Analysis (LTEA) Assay for Glutathione S-Transferase (GSTA2) using HepaRG (AID 2283497)
Procedure, shortened: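 Differentiated human HepaRG cells were exposed in duplicate for 48 h in serum-free induction medium, 8 points from 100 uM top in half-log steps, 0.5% DMSO. GSTA2 mRNA was measured by TaqMan qRT-PCR, normalized to ACTB, GAPDH and POLR2A; bidirectional fit versus DMSO.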

[16] = read-out: Glutamate-cysteine ligase catalytic (GCLC), GCLC (gene 2729); assay: LTEA_HepaRG_GCLC: Life Technologies and Expression Analysis (LTEA) Assay for Glutamate-cysteine ligase catalytic (GCLC) using HepaRG (AID 2283498)
Procedure, shortened: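 Differentiated HepaRG cells exposed 48 h in serum-free induction medium, eight-point half-log series topping at 100 uM in 0.5% DMSO, duplicates. GCLC mRNA by qRT-PCR normalized to ACTB, GAPDH and POLR2A, fitted bidirectionally versus DMSO.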

[17] = read-out: growth arrest and DNA damage 45 (GADD45G), GADD45G (gene 10912); assay: LTEA_HepaRG_GADD45G: Life Technologies and Expression Analysis (LTEA) Assay for growth arrest and DNA damage 45 (GADD45G) using HepaRG (AID 2283499)
Procedure, shortened: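 Gain or loss of GADD45G mRNA, quantified by TaqMan qRT-PCR against three housekeeping genes, is fitted in both directions relative to 0.5% DMSO. Human HepaRG cultures receive test chemical for 48 h at up to 100 uM.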

[18] = read-out: Glutamate-cysteine ligase regulatory (GCLM), GCLM (gene 2730); assay: LTEA_HepaRG_GCLM: Life Technologies and Expression Analysis (LTEA) Assay for Glutamate-cysteine ligase regulatory (GCLM) using HepaRG (AID 2283500)
Procedure, shortened: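 Differentiated HepaRG cells exposed 48 h in serum-free induction medium to eight half-log concentrations up to 100 uM (0.5% DMSO). GCLM mRNA by TaqMan qRT-PCR, normalized to ACTB, GAPDH and POLR2A; bidirectional fit versus DMSO.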

[19] = read-out: Cytochrome P450 3A4 (Homo sapiens) (UniProt P08684); assay: LTEA_HepaRG_CYP3A4: Life Technologies and Expression Analysis (LTEA) Assay for CYP3A4 using HepaRG (AID 2283487)
Procedure, shortened: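 Differentiated HepaRG cells, plated 48 h, then dosed 48 h in serum-free induction medium with 0.5% DMSO, 8 half-log concentrations up to 100 uM, duplicate. CYP3A4 mRNA by qRT-PCR, normalized to ACTB/GAPDH/POLR2A; bidirectional fit versus DMSO.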

Measured: outcome

Chain of Cytochrome P450 2C19 (Homo sapiens) (P33261 whole entry, looked up): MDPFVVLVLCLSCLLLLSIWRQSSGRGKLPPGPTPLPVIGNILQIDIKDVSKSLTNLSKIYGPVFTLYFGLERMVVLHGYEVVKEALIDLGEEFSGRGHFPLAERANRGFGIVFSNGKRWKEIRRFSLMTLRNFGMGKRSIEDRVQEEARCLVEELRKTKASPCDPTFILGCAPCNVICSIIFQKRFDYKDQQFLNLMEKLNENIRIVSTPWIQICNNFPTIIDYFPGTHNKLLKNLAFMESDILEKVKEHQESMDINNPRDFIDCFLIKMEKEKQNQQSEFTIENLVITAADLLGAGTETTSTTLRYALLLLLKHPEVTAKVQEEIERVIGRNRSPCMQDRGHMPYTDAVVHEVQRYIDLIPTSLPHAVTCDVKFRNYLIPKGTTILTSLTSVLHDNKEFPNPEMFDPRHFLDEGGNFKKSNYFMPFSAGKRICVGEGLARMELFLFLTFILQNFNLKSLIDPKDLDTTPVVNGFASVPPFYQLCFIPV
Chain of Cytochrome P450 3A7 (Homo sapiens) (P24462 whole entry, looked up): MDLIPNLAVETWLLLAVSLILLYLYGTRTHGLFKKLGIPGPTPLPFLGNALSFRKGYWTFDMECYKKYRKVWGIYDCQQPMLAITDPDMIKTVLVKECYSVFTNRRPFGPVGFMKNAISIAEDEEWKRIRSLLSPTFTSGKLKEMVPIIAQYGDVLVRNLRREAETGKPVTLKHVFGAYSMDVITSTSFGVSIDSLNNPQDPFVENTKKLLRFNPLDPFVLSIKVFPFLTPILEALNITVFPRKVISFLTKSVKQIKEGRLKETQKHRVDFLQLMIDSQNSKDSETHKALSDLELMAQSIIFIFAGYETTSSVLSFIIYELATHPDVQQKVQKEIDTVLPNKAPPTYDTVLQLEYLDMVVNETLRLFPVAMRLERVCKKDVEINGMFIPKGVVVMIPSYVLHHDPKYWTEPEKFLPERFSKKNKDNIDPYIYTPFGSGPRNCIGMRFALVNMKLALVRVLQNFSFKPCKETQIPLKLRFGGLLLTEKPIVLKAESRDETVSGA
Chain of Cytochrome P450 3A4 (Homo sapiens) (P08684 whole entry, looked up): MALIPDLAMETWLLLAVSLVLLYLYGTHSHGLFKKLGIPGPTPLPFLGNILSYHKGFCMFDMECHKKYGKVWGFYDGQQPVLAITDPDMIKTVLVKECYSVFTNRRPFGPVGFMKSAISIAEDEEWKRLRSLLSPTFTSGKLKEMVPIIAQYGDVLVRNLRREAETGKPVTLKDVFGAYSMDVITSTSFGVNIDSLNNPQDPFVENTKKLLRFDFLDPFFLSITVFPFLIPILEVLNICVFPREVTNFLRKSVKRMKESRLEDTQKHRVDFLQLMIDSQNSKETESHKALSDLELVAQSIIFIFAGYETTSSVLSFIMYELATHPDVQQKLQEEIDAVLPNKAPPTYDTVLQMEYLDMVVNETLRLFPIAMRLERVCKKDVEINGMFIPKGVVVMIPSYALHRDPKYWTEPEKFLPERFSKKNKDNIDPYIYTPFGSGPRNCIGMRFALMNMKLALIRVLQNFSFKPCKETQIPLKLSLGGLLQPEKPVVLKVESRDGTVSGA

CCCCCOC(C)=O
not listed: [19]
inactive: all other assays above

CC(C)CCCCCCOC(=O)C1CCCCC1C(=O)OCCCCCCC(C)C (stereo not drawn)
not listed: [5] | [8]
inactive: all other assays above

CCCCCCCCN(C)C
not listed: [4]
inactive: all other assays above
